# Compound activity deposited in PubChem by Broad Institute.
# Tgondii IFNg = blocks Toxoplasma gondii growth in the presence of IFN-gamma | activity change, negative = inhibition, % (test concentration not listed) | 69,000 compounds, 3.8% hits | Toxoplasma gondii growth in IFN-gamma-treated host cells; active compounds read low; in the data active = activity change below about -70%, passing the limit was not always enough;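 also: host cells are HeLa cells infected with Toxoplasma gondii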
# A number is an active result; . = inactive; ! = not confirmed by another sample. The sample as a whole holds a higher share of hits than the screen did.
SMILES,Tgondii IFNg
CCC(=O)Nc1ccc2c(c1)CCC(=O)N2CC(C)C,.
N#Cc1c(C(F)(F)F)cc(-c2ccccc2)nc1SCC(N)=O,.
CN(Cc1ccccn1)C(=O)c1ccc2ccc(N(C)c3ccccc3)n2c1,.
O=C(NC(=S)SCc1ccccc1)c1ccc(C(F)(F)F)cc1,.
Cc1c(OCC(F)(F)F)ccnc1C[S@@](=O)c1nc2ccccc2[nH]1,.
CCn1c(SCC(=O)Nc2ccc(N(C)C)cc2)nc2cccnc21,.
CC1CCCN(C(=O)c2nc(-c3cccc(F)c3)n3c2CCCCC3)C1 (configuration not stated),.
CCN(CC)C(=O)c1nc2c(s1)CCN(C(=O)NCc1ccccc1)CC2,.
CCOc1ccc(-c2nc3c(s2)CN(S(=O)(=O)Cc2ccccc2)CC3)cc1,.
Cc1cccc(S(=O)(=O)N2CCc3c(CNc4ncccn4)nn(C)c3C2)c1,.
O=C(NCc1nc(-c2ccncc2)n[nH]1)c1cccs1,-94
Cc1cc(C)nc(Nc2ccc(O)cc2)n1,.
CCO[C@H]1COC[C@@H]1NC(=O)c1ccc2c(c1)nnn2C,.
Cc1ccc(Nc2nc(C(=O)NCCc3cccs3)nc3ccccc23)cc1,.
CCc1c(C)nc2cc(-c3cc(C)on3)nn2c1N1CCN(Cc2ccccn2)CC1,-85
O=C(c1ccccc1)N1CC[C@@H]2Oc3ccccc3S(=O)(=O)N(CC3CC3)[C@@H]2CC1,.
O=c1[nH]nc(Cc2ccncc2)n1CC1CCCCC1,.
Cc1ccc(C)c(S(=O)(=O)N2CCC3(CC2)c2ncc(-c4cccc(F)c4)n2CCN3C)c1,.
Cc1nc(C(F)(F)F)ccc1C(=O)NC1CCCN(Cc2cnn(C)c2C)CC1 (configuration not stated),.
Cl/C(=C\n1cncn1)c1ccc(Cl)cc1Cl,.
CC(CCNC(=O)C(C)n1c2ccccc2c2cnn(C)c(=O)c21)N1CCCC1 (configuration not stated),.
Cc1ccc(N2CCC3(CC2)CN(Cc2cccnc2)C(=O)CO3)nn1,.
CCc1nc(OCC(=O)Nc2cccc(Cl)c2)c2ccccc2n1,.
COc1ccc([C@@H]2C[C@H](NC(C)=O)C[C@H](CC(C)C)O2)c(OC)c1OC,.
Cc1oc(-c2ccc(OC(C)C)cc2)nc1CSc1nc2ncccc2o1,-95.6
SMILES,Tgondii IFNg
COc1ccc(S(=O)(=O)NCc2nc(-c3ccc(C)cc3)oc2C)cc1OC,.
Cc1nc(-c2ccc(F)cc2)sc1CCNC(=O)c1c(F)cccc1F,.
Cc1ccc(C)c(N2CCN(C(=O)c3ccc(-n4nc(C(F)(F)F)c5c4CCCC5)cc3)CC2)c1,.
O=C1CO[C@H]2CN(S(=O)(=O)c3ccccc3)C[C@@H]2N1,.
COc1cccc(-c2nc3c(s2)CN(S(=O)(=O)c2ccc(CC(C)C)cc2)CC3)c1,.
O=C(Cc1ccc(F)cc1)N1CCn2cc(Cn3cncn3)nc2C1,.
NC(=O)CSc1nc(-c2ccc(Cl)cc2)cs1,.
NC(=O)c1ccc(I)c([N+](=O)[O-])c1,.
CCN(CC)Cc1cnc2n1CCN(Cc1nccs1)CC2,.
COC(=O)c1cc(C2CC2)nc2c1c(=O)n(Cc1nc(-c3ccccc3C)oc1C)c(=O)n2C,.
COc1ccc(NC(=O)NCC(c2cccnc2)c2cn(C)c3ccccc23)cc1 (configuration not stated),.
COc1ccccc1-c1noc(CCC(=O)Nc2nnc(C)s2)n1,.
CC(NC(=O)Cc1nc2ccccc2[nH]1)c1ccc(O)c(F)c1 (configuration not stated),.
CCN(CC)S(=O)(=O)c1ccc2c(c1)cc(C(=O)NCC1CCN(Cc3ccc(C)cc3)C1)n2C (configuration not stated),-96
Cc1ccc(-c2nc3c(s2)CN(S(=O)(=O)c2ccc(F)cc2)CC3)cc1,.
Cc1cccc(NC(=O)N2CCC3(C2)CN(c2ccsc2)C(=O)CN3C)c1 (configuration not stated),.
COc1cc([C@@H]2[C@H]3CO[C@@]4(O)C(=O)[C@@H]2C=C([C@H]2Oc5cc(O)cc(O)c5C(=O)[C@@H]2O)[C@@H]34)ccc1O,.
COCC1c2nnn(CC3CC3)c2CCN1Cc1c(C)noc1C (configuration not stated),.
OC1(c2ccc(Cl)c(Cl)c2)CSc2nc3cc(C(F)(F)F)ccc3n21 (configuration not stated),-84
Cn1cc(S(=O)(=O)Nc2ccccc2N2CCOCC2)c(C(F)(F)F)n1,.
Cc1ccc(CN2CCc3nc(NC(C)C)nc(C)c3C2)s1,.
COCCN1CCC2(CC1)CC(c1cccnc1)C(=O)N2C (configuration not stated),.
O=C(NCCc1csc(-c2ccc(F)cc2)n1)c1cccc(F)c1,-90
COC(=O)c1c(NCCc2ccc(Cl)cc2)c2cc(F)ccc2[nH]c1=O,-94.2
O=c1c2ccccc2oc2cc(O)ccc12,.
SMILES,Tgondii IFNg
Cc1ccc(C(=O)N2CCCN3CCC[C@H]3C2)cc1NC(=O)C1CC1,.
CCn1c2c(ccc1=O)CC(NS(=O)(=O)c1ccc(C)cc1)CC2 (configuration not stated),.
COc1ccc(CNC(=O)Cn2c(N)nc(C)c(C)c2=O)cc1,.
CC1(C)C(=O)N=C2c3ccccc3C(=O)C(=O)C21 (configuration not stated),-88
CCN(CC)C(=O)c1cc(=O)n(CC(=O)Nc2ccc(Cl)cc2)c2ccccc12,.
Cc1c(-c2ccc(O)cc2)n(Cc2ccc(OCCN3CCCCCC3)cc2)c2ccc(O)cc12,-76
Cc1ccc(NC(=O)C(=O)NCCc2sc(-c3ccc(Cl)cc3)nc2C)cc1F,.
COC(=O)[C@]1(C)N[C@H](c2ccc(C#CC(C)(C)O)cc2)[C@@H]2C(=O)N(C)C(=O)[C@@H]21,.
O=C(CN1CCCC1Cn1cccn1)Nc1ccnn1C1CCCC1 (configuration not stated),.
Cc1ccc(CNC(=O)Cn2ncc3c(N4CCN(c5ccccn5)CC4)ncnc32)cc1,-97
COC(=O)CN1C(=O)N(CCc2ccccc2)C2(CCN(Cc3ccc4c(c3)OCCO4)CC2)C1=O,.
CN(CCc1ccccn1)c1nccc(CCC(F)(F)F)n1,.
COc1cc2c(c(OC)c1OC)-c1ccc(OC)c(=O)cc1[C@@H](NC(C)=O)CC2,-72.4!
COc1ccc(Cc2nc3ccccc3n2CCCOc2ccccc2OC)cc1OC,-97.4
CCCCCCCCCCCCCCCC[N+](C)(C)CCN(Cc1ccc(OC)cc1)c1ncccn1,-84
O=C(Nc1ccc(F)cc1F)c1c(O)c2cccnc2n(-c2ccccc2)c1=O,.
Cc1ccc(C)c(-c2coc(-c3ccc(NC(=O)Nc4ccccc4F)cc3)n2)c1,.
CN1C(=O)c2cc(NC(=O)c3ccc(C(F)(F)F)cc3)ccc2OC[C@@H]2O[C@@H](CC(=O)NCc3ccc4c(c3)OCO4)CC[C@@H]21,-82
CCOc1ccc(Nc2nc(-c3nnc(-c4cccc(C)c4)o3)nc3ccccc23)cc1,.
CC(=O)c1ccc(N2CCC(C)CC2)c(F)c1,.
CCOCC1CN(Cc2cc(C)on2)Cc2cn(C)nc21 (configuration not stated),.
CN(C)C(=O)N[C@@H]1CN(C2CCOCC2)C2CCCOC21 (some centres not stated),.
CN(C)CC(=O)N1CC2(CCN(c3nccs3)C2)C1,.
